In the library only some 1.5% were active in any assay of this set; here they are far more common.
EBV gp42 block: Epstein-Barr virus gp42 inhibitors, primary screen, biochemical, uHTS, fluorescence polarization | Glycoprotein 42 (Epstein-Barr virus (strain AG876)), Q1HVG2 | Fluorescence polarization binding assay, mP read-out | inhibition, % (tested at 21.74 µM) | 220,000 compounds, 0.42% hits; in the data active = inhibition above about 50%
GLD-1 TGE inh: GLD-1/TGE RNA complex disruptors, primary screen, biochemical, fluorescence polarization | inhibition, % at 5.96 µM | purified GLD-1 + fluorescein TGE RNA | Female germline-specific tumor suppressor gld-1 (Caenorhabditis elegans), Q17339 | 320,000 compounds, 0.44% hits;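 active = percent inhibition above a per-plate cutoff, the plate mean of test compounds plus 3 SD, cut at about 30% in these data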;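 note: 0% = DMSO wells with GLD-1 and probe and 100% = wells lacking GLD-1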
MCL1-BIM inh: inhibitors of MCL1 binding to BIM-BH3, primary screen, biochemical, fluorescence polarization; GST-MCL1 / FITC-Bim-BH3 fluorescence polarization; inhibition, % at 10.9 µM; AID 2057, 2009; 320,000 compounds, 0.68% hits;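 active = inhibition above the mean inhibition of all tested compounds plus 3 SD, set per campaign, cut at about 40% in these data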;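 note: 0% = DMSO wells and 100% = unlabeled Bim-BH3 peptide control; higher means more loss of mP so more displacement of Bim peptide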
Target sequence (Q07820 whole entry, looked up): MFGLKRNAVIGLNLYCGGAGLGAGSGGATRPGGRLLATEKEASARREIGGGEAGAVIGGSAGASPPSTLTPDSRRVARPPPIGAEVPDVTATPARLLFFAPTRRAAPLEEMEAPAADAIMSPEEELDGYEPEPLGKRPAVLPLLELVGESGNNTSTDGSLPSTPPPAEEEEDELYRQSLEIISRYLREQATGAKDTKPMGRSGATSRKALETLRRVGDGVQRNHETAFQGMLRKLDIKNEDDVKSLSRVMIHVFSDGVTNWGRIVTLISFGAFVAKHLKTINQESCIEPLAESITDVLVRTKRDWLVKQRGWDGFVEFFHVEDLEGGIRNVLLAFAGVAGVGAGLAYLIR
MEX-5 binding: MEX-5 zinc finger RNA-binding disruptors – biochemical, C. elegans, fluorescence polarization, MLPCN library, primary screen. activity score (negative = inhibition of binding), % at 10 µM. 300,000 compounds, 0.38% hits. Zinc finger protein mex-5 (Caenorhabditis elegans), Q9XUB2. MEX-5/FITC-TCR2 RNA binding; active compounds read low;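 active = inhibition past about -25% in most replicates, and total fluorescence under double the plate's negative control median, limit read from the data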;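 note: 0% = DMSO and -100% = 5 µM competing unlabeled TCR2 RNA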
E coli Lon inh: inhibitors of E. coli Lon protease, primary screen, biochemical, fluorescence polarization. inhibition, % at 7.94 µM. purified E. coli Lon protease. 360,000 compounds, 0.42% hits. AID 602123, 2011; in the data active = inhibition above about 13%, passing the limit was not always enough;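 note: 0% = enzyme with probe and DMSO and 100% = no enzyme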
BCLXL inh: inhibitors of human Bcl-xL, primary screen, biochemical, fluorescence polarization, HTS; inhibition, % at 10.9 µM; 320,000 compounds, 0.7% hits; AID 2129, 2009; GST-Bcl-xL / FITC-Bim BH3 peptide fluorescence polarization;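 active = inhibition above the mean of all tested compounds plus 3 SD, cutoff set per campaign, cut at about 30% in these data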;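 note: 0% = DMSO wells and 100% = unlabeled Bim-BH3 peptide competitor; inhibitors lower millipolarization by displacing the labeled peptide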
Target sequence (Q07817 whole entry, looked up): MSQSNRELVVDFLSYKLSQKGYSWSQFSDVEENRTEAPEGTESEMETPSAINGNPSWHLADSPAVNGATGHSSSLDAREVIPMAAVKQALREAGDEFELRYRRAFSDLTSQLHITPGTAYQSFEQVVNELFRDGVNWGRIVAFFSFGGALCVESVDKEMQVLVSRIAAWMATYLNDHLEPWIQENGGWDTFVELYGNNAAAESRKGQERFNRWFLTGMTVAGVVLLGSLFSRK
The depositor's hits bear a star; ? = inconclusive; . = no result shown.

SMILES	EBV gp42 block	GLD-1 TGE inh	MCL1-BIM inh	MEX-5 binding	E coli Lon inh	BCLXL inh
CC(=O)c1ccc(N2C(=O)C3C(C2=O)C(C(=O)c2ccc(Cl)cc2)N2CCCC32)cc1 (centres undefined)	89*	.	.	.	.	.
CC(C)(C)OC(=O)N1CCN(C(c2ccnc3ccccc23)c2nnnn2-c2ccc3c(c2)OCCO3)CC1 (centres undefined)	.	.	.	.	5	.
N#C/C(=C\C1=C(N2CCOCC2)C(=C/c2cccc([N+](=O)[O-])c2)/CC1)C(=O)Nc1ccccc1F	86*	-3	5	.	-21	8
CCCc1cc(=O)[nH]c(-n2[nH]c3c(c2=O)CCCC3)n1	14	29	40	-9	-22	47*
CC(=O)n1cc([C@H]2C=C(C(=O)N3CCN(Cc4ccc5c(c4)OCO5)CC3)O[C@@H](OCCCCO)C2)c2ccccc21	1	2	10	0	17	2
Cc1ccc2oc(=O)c(/C=C(\O)c3ccccc3)nc2c1	59*	-1	-13	-5	3	-1
CCN(Cc1ccccc1)Cc1nnnn1Cc1ccccc1	-1	4	9	2	-5	8
O=C1Nc2ccccc2C1(O)c1ccccc1O (centres undefined)	.	0	5	0	-5	4
Cc1n[nH]c(=S)c2nn(-c3cccc(Cl)c3)c(C)c12	-21	.	.	-32*	.	.
CCN1CCN(Cc2c(O)ccc3c2O/C(=C\C=C\c2ccccc2OC)C3=O)CC1	-105	-22	2	?	-40	39*
Cc1cc(NC(=O)COC(=O)C2=COCCO2)c([N+](=O)[O-])cc1C	-7	2	3	-1	-1	42*
O=C(NCC(=O)N1CCCC(C(F)(F)F)C1)c1cccs1 (centres undefined)	.	.	.	.	4	.
Cc1ccc2c(Cl)cc(Cl)c(OCC(=O)NCc3ccco3)c2n1	69*	.	.	.	.	.
Nc1cccc(Nc2ccccc2)c1	-3	-72	24	1	-2	50*
Cc1cc(C)cc(CC(=O)N2CCC2(C)C(=O)NS(=O)(=O)Cc2ccccc2)c1 (centres undefined)	.	.	.	.	1	.
CC1=NN(C(N)=S)C(=O)C1N=Nc1ccc(S(N)(=O)=O)cc1 (centres undefined)	.	0	7	-69*	-3	5
COc1ccc(N2CCN(CC(O)COCCOc3ccc(Br)cc3)CC2)cc1 (centres undefined)	4	3	5	3	-20	3
COC(=O)N(C)C[C@@H]1OCc2cnnn2CCCC(=O)N([C@@H](C)CO)C[C@H]1C	.	.	.	.	-8	.
CCCCn1c(N)c(N(Cc2ccccc2OC)C(=O)C(C)Oc2cccc(Cl)c2)c(=O)[nH]c1=O (centres undefined)	.	.	.	.	-1	.
O=C(Nc1ccc2ccccc2n1)c1ccccc1Cl	.	-4	-4	-1	-4	4
COC(=O)CSc1nnc(CCc2ccccc2)n1C	.	-1	-6	2	-1	-1
COc1cccc(OCC(=O)O)c1	-2	3	3	1	7	3
O=[N+]([O-])c1cc([N+](=O)[O-])c2cc(-c3cccnc3)[nH]c2c1	.	9	27	-3	8	36*
COc1cc2cccc(OC)c(=O)c2c(O)c1OC	1	-8	7	2	5	3
NC(=O)c1c(NC(=O)Cn2nc(C(=O)O)c3ccccc3c2=O)sc2c1CCCC2	53*	4	-3	2	-1	5
SMILES	EBV gp42 block	GLD-1 TGE inh	MCL1-BIM inh	MEX-5 binding	E coli Lon inh	BCLXL inh
CN1CCN(Cc2oc(CO)cc(=O)c2O)CC1	6	2	11	-1	6	7
CCCCOc1ccc(-c2cc(C(F)(F)F)c(C#N)c(SCC(=O)O)n2)cc1	60*	5	1	?	11	0
CCNc1cc2oc(=O)c(CN3CCOCC3)c(C)c2cc1C	12	22	29	.	9	32*
N#C/C(=C/c1ccc(-c2ccc(S(N)(=O)=O)cc2)o1)c1nc2ccccc2s1	64*	-47	15	.	-384	45*
C[C@H]1CN([C@@H](C)CO)C(=O)c2cc(Br)cnc2O[C@@H]1CN(C)S(=O)(=O)c1cn(C)cn1	.	.	.	.	-8	.
C[C@H](NC(=O)c1nc[nH]c1C(=O)N1CCc2ccccc2C1)C(=O)OCc1ccccc1	-14	2	-6	5	-3	2
COc1ccc(Nc2nc3ccccc3nc2NS(=O)(=O)c2cccs2)c(OC)c1	22	4	11	-40*	-7	4
O=C(CSc1nnc(Cc2cc(=O)[nH]c(=O)[nH]2)n1-c1ccc(Cl)cc1)NCC1CCCO1 (centres undefined)	8	7	2	.	22*	8
O=C(COc1ccc([N+](=O)[O-])cc1)NNC(=O)Nc1ccc([N+](=O)[O-])cc1	.	-4	2	4	0	-1
CN1CCN(c2cc(N3CCN(C(=O)c4ccco4)CC3)c3c4c(onc24)-c2ccccc2C3=O)CC1	.	6	43*	23	7	37*
Cc1cc(C=C2C(=O)c3ccccc3C2=O)c(C)n1-c1ccc(Cl)cc1	61*	.	.	?	-10	.
CCOC(=O)C1CCN(C(=O)CCC(=O)NNc2nc3ccccc3c3nc(C)nn23)CC1	.	0	7	-48*	3	7
COC(=O)c1cc(NC(=O)c2cccc(Cl)c2)c(=O)oc1/C=C/Nc1cc(C)cc(C)c1	156*	-80	-165	-28*	.	-98
CCC(C)(C)n1nnnc1C(C(C)C)N(Cc1cccnc1)Cc1ccco1 (centres undefined)	0	2	-6	1	-6	0
CC1=C(C(=O)Nc2ccccc2)C(c2ccccc2[N+](=O)[O-])NC(=O)N1 (centres undefined)	2	17	32	-2	-28	36*
COC(=O)C1=C(C(=O)OC)[C@@H]2Nc3ccccc3[C@@]23C[C@@H](C(=O)OC)N(C(=O)C2CCC2)C3=N1	.	-3	-10	1	0	0
OCC[n+]1ccc(/C=C/c2c[nH]c3ccccc23)cc1	-131	50*	-67	?	-255	7
COc1ccc(C(=O)COC(=O)COc2cc(C)cc(C)c2)cc1	.	4	7	-1	3	5
O=C(c1ccco1)N1CCN(C2=NS(=O)(=O)c3ccccc32)CC1	-8	-2	-2	1	-2	0
COc1cc(-c2csc(C)n2)ccc1O	0	14	0	1	-5	1

Assay outcomes from PubChem.
